# In PubChem BioAssay (NCATS):
# Records with an inconclusive call do not appear. Values without a mark were called inactive. Calls of active or inactive are those of the source. The call rests on the fitted dose curve; in most records, active means well fitted curve in the direction sought with a large enough effect; inconclusive means small, poorly fitted or top-dose-only effect, or another doubt; inactive means no such curve, though single readings can be large; an effect the other way counts as inactive or inconclusive.
# How the values were obtained:
# [1] = system: CASKI; assay: Primary qHTS to identify gynecologic anti-cancer compounds using libraries of approved drugs and bioactive compounds (AID 1345084); conditions: Gynecologic cancer cell panel viability, ATPlite luminescence, 48 h; series mostly up to 57.5 µM; further: nearly all actives have a fitted effect of over 55% in size
# Outline: (§1)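 Cell viability after 48 h drug treatment, ATPlite luminescence readout; five doses.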
# [2] = system: HeLa; assay: as above; conditions: Gynecologic cancer cell panel viability, ATPlite luminescence, 48 h; series mostly up to 57.5 µM
# Outline: as §1
# [3] = system: Hek293T; assay: as above; conditions: Gynecologic cancer cell panel viability, ATPlite luminescence, 48 h, control line for the selectivity index; series mostly up to 57.5 µM
# Outline: as §1
# [4] = system: JEG-3; assay: as above; conditions: Gynecologic cancer cell panel viability, ATPlite luminescence, 48 h; series mostly up to 57.5 µM
# Outline: as §1
# [5] = system: OV90; assay: as above; conditions: Gynecologic cancer cell panel viability, ATPlite luminescence, 48 h; series mostly up to 57.5 µM
# Outline: as §1
# [6] = system: SKOV3; assay: as above; conditions: Gynecologic cancer cell panel viability, ATPlite luminescence, 48 h; series mostly up to 57.5 µM
# Outline: as §1
# [7] = system: Es-2; assay: as above; conditions: Gynecologic cancer cell panel viability, ATPlite luminescence, 48 h; series mostly up to 57.5 µM
# Outline: as §1
# [8] = system: PA-1; assay: as above; conditions: Gynecologic cancer cell panel viability, ATPlite luminescence, 48 h; series mostly up to 57.5 µM
# Outline: as §1
# [9] = system: Tov-21-G; assay: as above; conditions: Gynecologic cancer cell panel viability, ATPlite luminescence, 48 h; series mostly up to 57.5 µM
# Outline: as §1
# [10] = system: Tov112D; assay: as above; conditions: Gynecologic cancer cell panel viability, ATPlite luminescence, 48 h; series mostly up to 57.5 µM
# Outline: as §1
# [11] = qHTS assay to identify inhibitors of the type 1 interferon - major histocompatibility complex class I in skeletal muscle: Counter screen cell viability and HiBit confirmation (AID 1347412); conditions: iHSKM muscle cells + IFN-b, HiBiT or CellTiter-Glo, 24 h; for activity change, negative = inhibition: at 45.9 µM (top of the series); on all read-outs here: nearly all actives have a fitted effect of over 60% in size
# Outline: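 Luminescence read-out: Nano-Glo HiBiT lytic signal from C-terminally HiBiT-tagged HLA-B in CRISPR-edited human myoblasts, plus CellTiter Glo ATP as viability counter screen. IFN-beta 4.0 ng/ml; 24 hrs treatment at 37 C, 5% CO2.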
# On the % scale 0 is the no-effect control and ±100 the full control effect; potency means the concentration at half of the fitted maximal effect.
structure (smiles),measurement,setting,value
CN(C)C1CCN(C(=O)c2ccc(NC(=O)Nc3ccc(-c4nc(N5CCOCC5)nc(N5CCOCC5)n4)cc3)cc2)CC1,Potency,[1],0.282 µM (active)
same,Potency,[2],0.562 µM (active)
same,Potency,[3],0.398 µM (active)
CCn1c(=O)c(-c2ccn[nH]2)cc2c(C)nc(N)nc21,Potency,[1],15.8 µM (active)
same,Potency,[2],8.91 µM (active)
same,Potency,[3],8.91 µM (active)
same,Potency,[4],inactive
same,Potency,[5],14.1 µM (active)
same,Potency,[6],10 µM (active)
O=S(=O)(Nc1ccccn1)c1ccc(N=Cc2c(O)[nH]c3ccc4ncsc4c23)cc1,"activity change, negative = cytotoxicity",[1],20.8% [at 11.6 µM]
same,"activity change, negative = cytotoxicity",[7],-0.0602% [at 11.6 µM]
same,"activity change, negative = cytotoxicity",[3],20.8% [at 11.6 µM]
same,"activity change, negative = cytotoxicity",[4],3.65% [at 11.6 µM]
same,"activity change, negative = cytotoxicity",[5],-9.17% [at 11.6 µM]
same,"activity change, negative = cytotoxicity",[8],-2.66% [at 11.6 µM]
same,"activity change, negative = cytotoxicity",[9],18.8% [at 11.6 µM]
C=C1C(=O)O[C@@H]2[C@H]1CCC(C)=C1CCC(=O)O[C@]12C,Potency,[1],inactive
same,Potency,[2],inactive
same,Potency,[10],inactive
COc1cccc(-c2cc(NCc3ccc4c(c3)OCO4)nc(N)n2)c1,Potency,[7],1.41 µM (active)
same,Potency,[2],1 µM (active)
same,Potency,[4],1.41 µM (active)
same,Potency,[8],1 µM (active)
same,Potency,[9],1 µM (active)
same,Potency,[10],0.447 µM (active)
Cn1cncc1C(N)(c1ccc(Cl)cc1)c1ccc2c(c1)c(-c1cccc(Cl)c1)cc(=O)n2C (stereo not given),Potency,[1],inactive
same,Potency,[2],inactive
same,Potency,[6],inactive
same,"activity change, negative = inhibition",[11]; Viability,-22.3%
CCCNc1ccc2ncc(-c3ccc4[nH]ncc4c3)n2n1,Potency,[1],8.91 µM (active)
same,Potency,[2],4.47 µM (active)
same,Potency,[3],2 µM (active)
same,Potency,[8],2.82 µM (active)
same,Potency,[9],3.16 µM (active)
same,Potency,[10],3.55 µM (active)
CC(C)(C)Nc1nc2cc(Cl)c(Cl)cc2nc1S(C)(=O)=O,Potency,[1],35.5 µM (active)
same,Potency,[3],28.2 µM (active)
same,Potency,[4],15.8 µM (active)
same,Potency,[6],20 µM (active)
same,Potency,[9],28.2 µM (active)
CNC(=O)c1ccccc1Nc1nc(Nc2ccc(N3CCNCC3)cc2)ncc1Cl,Potency,[1],0.355 µM (active)
same,Potency,[7],2.24 µM (active)
same,Potency,[2],0.0398 µM (active)
same,Potency,[3],0.631 µM (active)
same,Potency,[8],0.316 µM (active)
same,Potency,[9],0.355 µM (active)
COc1cc2ncnc(N3CCC(Oc4cnc5ccccc5n4)C3)c2cc1OC (stereo not given),Potency,[1],7.08 µM (active)
same,Potency,[7],3.98 µM (active)
same,Potency,[2],1.78 µM (active)
same,Potency,[3],3.55 µM (active)
same,Potency,[10],1 µM (active)
CNC(=O)c1ccccc1Nc1nc(Nc2ccc3c(c2OC)CCC[C@@H](N2CCN(CCO)CC2)C3)ncc1Cl,Potency,[1],12.6 µM (active)
same,Potency,[5],7.94 µM (active)
same,Potency,[8],10 µM (active)
same,Potency,[9],10 µM (active)
CN(C)c1nc(NC2CCC(NC(=O)c3ccc(F)c(F)c3)CC2)nc2ccccc12 (stereo not given),Potency,[1],inactive
same,Potency,[3],28.2 µM (active)
same,Potency,[5],11.2 µM (active)
same,Potency,[8],14.1 µM (active)
CO[C@@H](C)Cn1c(=O)n(C)c2cnc3ccc(-c4cncc(C(C)(C)O)c4)cc3c21,Potency,[1],5.01 µM (active)
same,Potency,[2],6.31 µM (active)
same,Potency,[3],0.562 µM (active)
same,Potency,[4],31.6 µM (active)
same,Potency,[8],0.891 µM (active)
C=CC(=O)Nc1cc(Nc2ncc(Cl)c(-c3c[nH]c4ccccc34)n2)c(OC)cc1N(C)CCN(C)C,Potency,[1],2.24 µM (active)
same,Potency,[2],12.6 µM (active)
same,Potency,[3],11.2 µM (active)
same,Potency,[4],12.6 µM (active)
same,Potency,[5],3.98 µM (active)
same,Potency,[8],6.31 µM (active)
same,Potency,[9],15.8 µM (active)
same,Potency,[10],15.8 µM (active)
CC(=O)SCC(=O)c1ccc(NS(=O)(=O)c2ccc(OCCCN(C)C)cc2)nc1,Potency,[7],14.1 µM (active)
same,Potency,[2],10 µM (active)
same,Potency,[4],15.8 µM (active)
same,Potency,[8],2.82 µM (active)
same,Potency,[9],11.2 µM (active)
CNS(=O)(=O)c1ccccc1Nc1nc(Nc2ccc(N3CCN(C)CC3)cc2OC)ncc1Cl,Potency,[1],7.08 µM (active)
same,Potency,[7],12.6 µM (active)
same,Potency,[2],2 µM (active)
same,Potency,[3],12.6 µM (active)
same,Potency,[6],3.55 µM (active)
same,Potency,[10],10 µM (active)
COc1ncc(Nc2ncc([C@H](C)N3CCN(S(C)(=O)=O)CC3)cc2-c2nc(C)nc(N)n2)cc1F,Potency,[1],1 µM (active)
same,Potency,[7],inactive
same,Potency,[3],0.794 µM (active)
same,Potency,[5],inactive
same,Potency,[6],2.82 µM (active)
same,Potency,[10],inactive
COc1cc2ncnc(Nc3cccc(O)c3)c2cc1OC,Potency,[7],inactive
same,Potency,[2],inactive
same,Potency,[3],inactive
same,Potency,[4],inactive
same,Potency,[9],15.8 µM (active)
same,Potency,[10],inactive
CC(Oc1ccc2[nH]nc(/C=C/c3cnn(CCO)c3)c2c1)c1c(Cl)cncc1Cl (stereo not given),Potency,[7],20 µM (active)
same,Potency,[2],1.58 µM (active)
same,Potency,[3],10 µM (active)
same,Potency,[8],6.31 µM (active)
same,Potency,[9],3.55 µM (active)
COc1cc2c(cc1OC)-c1[nH]nc(Nc3cccc(F)c3)c1C2,Potency,[1],0.891 µM (active)
same,Potency,[7],1.41 µM (active)
same,Potency,[2],0.562 µM (active)
same,Potency,[8],0.316 µM (active)
same,Potency,[9],2.24 µM (active)
same,Potency,[10],0.282 µM (active)
C[C@@H]1C[C@H]2O[C@@H]2/C=C\C=C\C(=O)Cc2c(Cl)c(O)cc(O)c2C(=O)O1,"activity change, negative = cytotoxicity",[1],-0.527% [at 11.6 µM]
same,"activity change, negative = cytotoxicity",[10],-26.2% [at 11.6 µM]
CCC(C)C(=O)OC1CC(O)C23C4OCC5(C(O)CC2C1(C)C(O)O4)C3C(=O)CC1(C)C(c2ccoc2)CC2OC215 (stereo not given),Potency,[1],inactive
same,Potency,[3],10 µM (active)
same,Potency,[4],inactive
same,Potency,[5],1.78 µM (active)
same,Potency,[10],11.2 µM (active)
NC(=O)c1cccc2cn(-c3ccc(C4CCCNC4)cc3)nc12 (stereo not given),Potency,[1],inactive
same,Potency,[2],inactive
same,Potency,[3],inactive
same,Potency,[4],inactive
same,Potency,[5],inactive
same,Potency,[6],inactive
same,Potency,[9],inactive
COc1ccc(CC2C(=O)NC(C)C(=O)N(C)C3Cc4ccc(cc4)Oc4cc(ccc4OC4OC(CO)C(O)C(O)C4O)CC(C(=O)NC(C)C(=O)NC(C)C(=O)N2C)N(C)C3=O)cc1 (stereo not given),Potency,[1],0.631 µM (active)
same,Potency,[7],0.398 µM (active)
same,Potency,[2],2 µM (active)
same,Potency,[3],0.158 µM (active)
same,Potency,[6],1.41 µM (active)
same,Potency,[9],1.26 µM (active)
same,Potency,[10],0.501 µM (active)
CN(C)C/C=C/C(=O)Nc1cccc(C(=O)Nc2cccc(Nc3ncc(Cl)c(-c4c[nH]c5ccccc45)n3)c2)c1,Potency,[1],1.58 µM (active)
same,Potency,[7],8.91 µM (active)
same,Potency,[2],2 µM (active)
same,Potency,[8],2.82 µM (active)
same,Potency,[10],1.26 µM (active)
same,Potency,[11]; HiBiT,1.11 µM (active)
same,"activity change, negative = inhibition",[11]; Viability,0.891%
N#CC(c1ccnc(OCc2ccc(CN3CCOCC3)cc2)n1)c1nc2ccccc2s1 (stereo not given),Potency,[7],inactive
same,Potency,[2],inactive
same,Potency,[4],10 µM (active)
same,Potency,[5],7.94 µM (active)
same,Potency,[8],inactive
same,Potency,[6],7.94 µM (active)
same,Potency,[10],inactive
COc1cccc(Nc2ncnn3ccc(CN4CC[C@@H](N)[C@H](O)C4)c23)c1,Potency,[1],inactive
same,Potency,[7],inactive
same,Potency,[2],inactive
same,Potency,[4],inactive
same,Potency,[9],5.62 µM (active)
same,Potency,[11]; HiBiT,6.25 µM (active)
CCOc1cc2ncc(C#N)c(Nc3ccc(F)c(Cl)c3)c2cc1NC(=O)/C=C/CN(C)C,Potency,[11]; Viability,17.6 µM (active)
CCS(=O)(=O)N1CCN(c2ccc(Nc3ncc(C(N)=O)c(NC4CC4)n3)cc2)CC1,"activity change, negative = inhibition",[11]; Viability,5.56%
CCN1CCN(Cc2ccc(NC(=O)Nc3ccc(Oc4cc(NC)ncn4)cc3)cc2C(F)(F)F)CC1,"activity change, negative = inhibition",[11]; Viability,-17.1%
